Screens deposited in PubChem BioAssay by several laboratories.
This is a sample that favours compounds with a hit; in the whole collection about 3.3% have one here.
PfM18AAP inh: blocks P. falciparum M18 aspartyl aminopeptidase; recombinant PfM18AAP, H-Glu-NHMec fluorogenic cleavage; inhibition, % at 7.35 µM; actives 1.2% (n = 290,000);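 active = inhibition above the campaign mean inhibition over all tested compounds plus 3 SD, cut at about 28% in these data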;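 note: 0% = plate median of test compound wells and 100% = 2 mM ZnCl2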
PfG6PD inh: PfG6PD (Plasmodium falciparum) enzyme inhibition; inhibition, % at 20 µM; actives 0.78% (n = 350,000); PfGluPho enzyme, NADPH resazurin-diaphorase fluorescence;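 active = inhibition reaching at least a set limit at 20 µM in the primary screen, cut at about 59% in these data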;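 note: 0% = DMSO wells with substrate and 100% = DMSO wells lacking glucose-6-phosphate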
UHRF1 binding: human UHRF1 methylated DNA binding inhibitors | Q96T88 | UHRF1 binding to methylated oligo, TR-FRET | inhibition, % at 4.4 µM | actives 0.75% (n = 370,000) | AID 687016; in the data active = inhibition above about 21%;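 note: UHRF1 SRA domain binding a hemimethylated CpG hairpin DNA probe; 0% = median of test compound wells and 100% = reference inhibitor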
PRMT1 FP inh: PRMT1 (human) inhibition, primary screen. Q99873. recombinant PRMT1, activity-based probe fluorescence polarization. inhibition, % at 2.79 µM. actives 1.3% (n = 370,000);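 active = inhibition above about 21% made by adding two undisclosed values, limit read from the data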
Target sequence (Q99873 whole entry, looked up): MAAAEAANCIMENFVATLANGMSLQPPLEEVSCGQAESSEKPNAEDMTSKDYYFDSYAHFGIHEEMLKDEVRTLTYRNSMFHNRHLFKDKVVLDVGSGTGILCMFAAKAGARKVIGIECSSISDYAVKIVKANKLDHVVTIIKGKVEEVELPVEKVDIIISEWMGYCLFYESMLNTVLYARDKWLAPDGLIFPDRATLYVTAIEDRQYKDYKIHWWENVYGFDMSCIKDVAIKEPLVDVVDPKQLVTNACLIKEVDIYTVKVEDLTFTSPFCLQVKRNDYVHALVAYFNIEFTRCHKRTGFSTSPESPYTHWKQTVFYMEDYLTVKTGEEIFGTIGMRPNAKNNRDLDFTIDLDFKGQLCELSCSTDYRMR
MBD2 inh: blocks human MBD2 binding to methylated DNA; TR-FRET, MBD2 binding to methylated oligonucleotide; Q9UBB5; inhibition, % at 4.4 µM; actives 0.31% (n = 370,000); in the data active = inhibition above about 13%
PfG6PD confirm: PfG6PD inhibition, single-dose confirmed. recombinant PfGluPho, NADPH-diaphorase-resazurin fluorescence. inhibition, % at 20 µM. shares compounds with PfG6PD inh. actives 34% (n = 2,400);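 active = inhibition of at least 50% at 20 µM in any single replicate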;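 note: 0% = DMSO with substrate and 100% = DMSO lacking glucose-6-phosphate substrate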
Diaph ctr 10uM: diaphorase inhibition or oxidation at 10 uM NADPH; diaphorase-coupled resazurin reduction, fluorescence, NADPH 10 uM; inhibition, % at 20 µM; actives 39% (n = 820); AID 504862; shares compounds with PfG6PD inh;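 active = average inhibition reaching 50% or more with the compound at 20 µM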;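 note: resorufin red fluorescence formed as diaphorase reduces resazurin using NADPH; 0% = DMSO with enzyme and 100% = DMSO without enzyme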
Diaphorase 30uM: counter-screen for P. falciparum G6PD inhibitors: diaphorase inhibitors, oxidizers | inhibition, % at 20 µM | Diaphorase/resazurin coupled assay, resorufin fluorescence, 30 uM NADPH | shares compounds with PfG6PD inh | actives 29% (n = 820);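 active = inhibition averaging 50% or more, tested at 20 µM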;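 note: 0% = DMSO with enzyme and 100% = DMSO wells lacking diaphorase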
Starred values were filed as active, the others as inactive; / = no result shown.

SMILES | PfM18AAP inh | PfG6PD inh | UHRF1 binding | PRMT1 FP inh | MBD2 inh | PfG6PD confirm | others
Cn1c(=O)c2c(ncn2Cc2ccc(Cl)cc2)n(C)c1=O | 8 | 9 | 2 | -5 | -7 | /
CN(C)c1ccc(C=Nc2ccc(N(C)C)cc2)cc1 | 22 | 66* | 7 | 22* | -12 | 47
Cc1cccc(-n2c(=S)[nH]c3c(oc4ccccc43)c2=O)c1 | 3 | 26 | 0 | 3 | 1 | /
Cc1ccc(-c2n[nH]c(=S)n2-c2ccccc2)cc1 | 22 | 32 | 0 | 5 | 4 | /
COc1ccc(CCNC(=O)CCCc2nnc3n(C)c(=O)c4sccc4n23)cc1OC | 0 | 4 | 10 | 1 | 2 | /
COc1ccc(OC)c(/C=N/NC(=O)CNC(=O)c2cccc3ccccc23)c1 | 2 | 99* | -3 | -3 | -3 | 74* | Diaph ctr 10uM=63*;Diaphorase 30uM=62*
CC(=O)c1ccc(S(=O)(=O)N(C)CCCC(=O)N(C)Cc2c(F)cccc2Cl)cc1 | 9 | -6 | 3 | 3 | 5 | /
C[C@H]1CN([C@@H](C)CO)S(=O)(=O)c2ccc(C#CC3CC3)cc2O[C@@H]1CN(C)S(C)(=O)=O | / | -7 | 2 | -2 | -4 | /
CC(C)(C)CN1CCN(Cc2nc(-c3ccc(F)cc3)cs2)CC1CCO (stereo not drawn) | -1 | 10 | 3 | 3 | 6 | /
COc1cc(/C=C/c2ccc3cccc(O)c3n2)cc(Cl)c1OC | -4 | 73* | -2 | 3 | -1 | -2
Cc1cccc(NC(=O)c2ccc(N3CCCCC3)c([N+](=O)[O-])c2)n1 | -4 | 98* | -4 | -4 | -5 | 25
COC(=O)[C@]12C[C@H](CC(=O)N3CCCCC3)C(=O)N(Cc3ccco3)C1=C[C@H](C(C)(C)C)O[C@@H]2C | / | / | 1 | -6 | 6 | /
O=C(Nc1cccc(F)c1)OCCCN1CCC2(CCC(c3ccccc3)CC2)C1 (stereo not drawn) | / | / | 0 | -3 | 3 | /
CC(C)C[C@H]1COc2ccc(Cl)cc2S(=O)(=O)N1C[C@H](NC(=O)OC(C)(C)C)C(C)C | / | / | 2 | -3 | -6 | /
O=C1Nc2cc(C(=O)NCCCN3CCOCC3)ccc2S/C1=C/c1cccc(Cl)c1 | 8 | -17 | -3 | 3 | 3 | /
COc1ccc(NC(=O)c2ccc3[nH]c(C)c(C)c3c2)cc1 | 8 | 68* | -3 | 0 | 0 | 28
CCN(CC)c1ccc(NC(=O)c2ccccn2)cc1S(=O)(=O)Nc1ccccc1OC | / | 60* | 4 | 19 | 8 | 18
COc1cc(NC(C)CCc2ccccc2)cc(OC)c1OC (stereo not drawn) | 12 | 77* | -7 | 4 | -1 | 79* | Diaph ctr 10uM=8;Diaphorase 30uM=3
Cc1ccc(S(=O)(=O)Nc2nc(C)c(C(=O)N/N=C/c3ccccc3)s2)cc1 | -12 | 76* | 0 | -4 | -2 | 67* | Diaph ctr 10uM=62*;Diaphorase 30uM=48
CCCCNC(=O)Cn1cnc2c(cnn2-c2ccc(C)cc2)c1=O | 0 | 3 | 2 | -1 | -2 | /
N#Cc1c(N2CCCC2)nc(N)c2c(N)nc(N3CCCC3)cc12 | 1 | 107* | -13 | 7 | -1 | 29
O=C1NC(=Nc2ccccc2Cl)S/C1=C\c1ccc(C(=O)O)cc1 | 10 | -41 | 0 | 1 | 0 | /
c1ccc(Nc2ccc3c4c(cccc24)CC3)cc1 | 11 | 20 | -2 | 3 | -9 | /
COc1ccc(NC(=O)COC(=O)c2ccc(C)c(S(=O)(=O)N3CCCCC3)c2)cc1 | / | 6 | 0 | 2 | 3 | /
CC(Sc1nccn1C)C(=O)Nc1ccccc1 (stereo not drawn) | -3 | 0 | 1 | -6 | -3 | /
SMILES | PfM18AAP inh | PfG6PD inh | UHRF1 binding | PRMT1 FP inh | MBD2 inh | PfG6PD confirm | others
O=C(COC(=O)Cc1c(F)cccc1Cl)NC(=O)Nc1ccccc1F | / | -9 | -1 | -5 | -4 | /
O=C1CC[C@H](OCc2ccccc2)CCN1[C@H](CSc1ccccc1)Cc1ccccc1 | 1 | 9 | -1 | 2 | -6 | /
c1ccc(-c2nn3c(Cn4nnc5ccccc54)nnc3s2)cc1 | 22 | 75* | -2 | 21 | -3 | 33
O=C(NC1CCCCCC1)C(=S)N1CCOCC1 | 16 | 59* | -1 | 6 | 6 | 24
Cc1cccn2c(=O)c3cc(C(=O)NC4CCCC4)c(=N)n(C4CCCC4)c3nc12 | 0 | 82* | -4 | -2 | 1 | 23
O=C(NCc1ccc(Cl)cc1)c1ccc(NC(=O)C2CCCO2)cc1 (stereo not drawn) | 3 | -5 | 0 | -2 | 0 | /
COc1cc(CNc2ccc3[nH]c(=O)[nH]c3c2)ccc1OCc1ccc(F)cc1 | -23 | 66* | -4 | 12 | 1 | 39
COCc1cc(N2CCNC[C@H]2C)ccc1N1CCN(Cc2ccccc2)[C@H](C)C1 | / | / | 0 | -1 | -2 | /
CC(C)OCCCN1C=C2C(=O)C(C)(OC(=O)CCc3ccccc3)C(=O)C=C2C=C1c1ccc(C#N)cc1 (stereo not drawn) | / | 81* | -2 | 6 | 1 | 27
CCOC(=O)COn1c(-c2cccc(Cl)c2)nc2ccc([N+](=O)[O-])cc21 | 1 | 110* | -2 | -1 | 2 | -16
COC(=O)[C@@]12CCCCC3=C1N(CCC3)C(=O)[C@H]2CC(=O)N1CCC(c2ccccc2)CC1 | / | / | 1 | 3 | 2 | /
N#CC1=C(N)OC2=C(C(=O)CCC2)C1c1ccccc1 (stereo not drawn) | 2 | -6 | 3 | 0 | -1 | /
CCOC(=O)c1cnc2ccc(OCC)cc2c1NCc1cccnc1 | 9 | 24 | -2 | -3 | 2 | /
C=C(C)COc1ccc(-c2ncnc(C(F)(F)F)c2-c2ccc(OC)cc2)c(O)c1 | -7 | 70* | 1 | -4 | -4 | -4
Fc1cccc(Nc2ncnc3c2cnn3-c2ccccc2)c1 | / | 70* | 2 | -2 | -2 | 13
Cc1ccc(O)c(NC2=C(Cl)C(=O)N(Cc3ccccc3)C2=O)c1 | 23 | 85* | -1 | 24* | 5 | 30
Cc1ccc(-c2nc3n(n2)Cc2ccccc2-3)cc1 | -5 | 77* | 1 | 0 | -1 | 37
O=C(c1ccc2c(c1)N(Cc1ccccc1)C(=O)c1ccccc1S2)N1CCCC1 | 6 | 102* | 2 | 5 | 7 | 72* | Diaph ctr 10uM=62*;Diaphorase 30uM=63*
COc1ccc(-n2c(SCc3cccc4ccccc34)nnc2-c2ccccc2)cc1 | / | / | 1 | 0 | 3 | /
Nc1cc(S(=O)(=O)Nc2ccccc2Cl)ccc1N1CCCCC1 | / | 67* | -11 | 13 | -8 | 40
O=C(Nc1ccc(N2CCCC2)cc1)c1cccc(-c2cc3ccccc3oc2=O)c1 | 4 | 68* | -4 | 4 | -3 | 58* | Diaph ctr 10uM=-21;Diaphorase 30uM=-29
C=CCn1c(SCC(=O)Nc2ccc(OC)cc2)nnc1-c1cnccn1 | -3 | 64* | 2 | 0 | 7 | 17
c1csc(-c2nc3nc4ccccc4nc3n2Cc2ccc3c(c2)OCO3)c1 | 6 | 72* | -3 | -1 | 0 | 35
